An excerpt weighted towards active compounds, which were near 1.4% of everything screened.
EPAC1 ag – EPAC1 (human) agonism; O95398; EPAC1 agonist qHTS, biochemical assay; response scale: 100% = response to 6.5 mM cAMP; Potency, µM (highest dose often 154 µM), inactives show top-dose activation, hits mostly activators; 360,000 tested, 0.073% active; note: nearly all actives have a fitted effect of over 60% in size
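Nucleotide exchange assay: 100 nM EPAC1 with 250 nM Rap1B loaded with BODIPY-GDP and 50 uM GDP, room temperature. Fluorescence (480/540 nm) read every 5 min for 30 min; signal change normalized to 6.5 mM cAMP as full agonist.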
BRCA1 expr act – increases BRCA1 expression. MCF7-BRCA1-FFLuc reporter, luminescence, 48 h; response scale: scaled: vehicle 0%, 10 µM genistein 100%. Potency, µM (series often up to 46.1 µM), for inactives: at the highest dose activation, hits mostly activators. 380,000 tested, 1.1% active; note: nearly all actives have a fitted effect of over 80% in size
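First, MCF7-BRCA1-FFLuc cells (2000/well) attach for 2 h; next, compounds are pin-added and incubated 48 h at 37 °C; finally, luciferase reagent is added and luminescence read after 15 min.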
EPAC2 agonist – EPAC2 (human) agonism; Potency, µM (series often up to 154 µM), inactives show at the highest dose activation, actives largely listed as activators; EPAC2 activation, biochemical qHTS; response scale: 100% = 6.5 mM cAMP response; 360,000 tested, 0.079% active; note: nearly all actives have a fitted effect of over 50% in size
Target sequence (Q8WZA2 whole entry, looked up): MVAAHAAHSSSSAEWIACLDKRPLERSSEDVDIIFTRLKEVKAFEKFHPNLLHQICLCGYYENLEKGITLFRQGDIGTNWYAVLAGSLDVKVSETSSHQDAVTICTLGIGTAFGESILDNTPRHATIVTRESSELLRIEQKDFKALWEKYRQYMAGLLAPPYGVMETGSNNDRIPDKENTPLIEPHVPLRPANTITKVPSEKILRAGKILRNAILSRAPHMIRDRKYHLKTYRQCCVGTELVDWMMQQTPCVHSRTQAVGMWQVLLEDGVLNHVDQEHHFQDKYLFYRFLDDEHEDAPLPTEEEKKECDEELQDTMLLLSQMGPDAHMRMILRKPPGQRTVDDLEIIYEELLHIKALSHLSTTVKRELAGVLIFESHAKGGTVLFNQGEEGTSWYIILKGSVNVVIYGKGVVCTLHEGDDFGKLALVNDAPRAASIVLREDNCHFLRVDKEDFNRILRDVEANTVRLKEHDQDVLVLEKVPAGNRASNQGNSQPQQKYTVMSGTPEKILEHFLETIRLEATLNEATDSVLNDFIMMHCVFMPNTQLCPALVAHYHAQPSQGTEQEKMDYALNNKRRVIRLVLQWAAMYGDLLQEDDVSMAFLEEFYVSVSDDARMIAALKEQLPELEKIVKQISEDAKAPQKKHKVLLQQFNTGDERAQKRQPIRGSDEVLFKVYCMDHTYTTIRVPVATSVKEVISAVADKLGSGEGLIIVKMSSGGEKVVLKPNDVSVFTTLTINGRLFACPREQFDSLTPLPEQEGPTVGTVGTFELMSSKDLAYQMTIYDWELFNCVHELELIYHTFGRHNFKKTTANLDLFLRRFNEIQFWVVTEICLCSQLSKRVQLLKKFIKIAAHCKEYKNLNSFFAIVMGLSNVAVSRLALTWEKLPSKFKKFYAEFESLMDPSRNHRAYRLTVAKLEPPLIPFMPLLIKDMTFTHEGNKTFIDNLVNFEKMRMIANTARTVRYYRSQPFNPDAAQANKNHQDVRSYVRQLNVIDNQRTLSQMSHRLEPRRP
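Setup: EPAC2 100 nM, labeled Rap1B complex 250 nM, free GDP 50 uM. Compound titrations pinned in, brief spin, 5 min room temperature incubation. Kinetic fluorescence read over 30 min, normalized to 6.5 mM cAMP.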
USP1 inh – USP1/UAF1 (human) deubiquitinase inhibition; O94782; 390,000 tested, 0.23% active; recombinant USP1/UAF1, Ub-Rhodamine cleavage fluorescence; Potency, µM (doses to about 57.1 µM), without a hit: at the top dose activity change, negative = inhibition, most hits filed as inhibitors; AID 743255; note: % is set by controls: 0 for no effect and ±100 for the full control effect; nearly all actives have a fitted effect of over 60% in size
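USP1/UAF1 complex at 1 nM was preincubated with compound for 15 min at room temperature, then Ub-Rho substrate (150nM final) was added. Fluorescence (480/540 nm) was read kinetically, 6 reads every 60 seconds.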
EPAC1 antagonist – antagonists of human EPAC1 | O95398 | EPAC1 GEF assay, Rap1b-BODIPY-GDP exchange fluorescence | Potency, µM (highest dose often 115 µM), inactives show at the highest dose activity change, negative = inhibition, actives largely listed as inhibitors | 360,000 tested, 0.14% active | AID 720709;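 note: plate controls were vehicle for no effect and positive control for full effect; nearly all actives have a fitted effect of over 50% in size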
EPAC2 antag – antagonists of human EPAC2 | Potency, µM (highest dose often 114 µM), for inactives: top-dose activity, negative = inhibition, hits mostly inhibitors | 360,000 tested, 0.18% active | EPAC2 GEF exchange of Rap1B-BODIPY-GDP, fluorescence | Q8WZA2; note: % is set by controls: 0 for no effect and ±100 for the full control effect; nearly all actives have a fitted effect of over 45% in size
* = called active by the depositor; i = inactive; ? = inconclusive; · = no result given; [ ] = remark or other dose. Calls come from the whole dose curve; as a rule, active = well fitted curve in the direction sought with a large enough effect; inconclusive = small, poorly fitted or top-dose-only effect, or another doubt; inactive = no such curve, though single readings can be large; an effect the other way counts as inactive or inconclusive. Potency is the fitted concentration of half-maximal effect.

SMILES	EPAC1 ag	BRCA1 expr act	EPAC2 agonist	USP1 inh	EPAC1 antagonist	EPAC2 antag
COc1cccc(NC(=O)c2sc3nc(C)c(C(=O)Nc4ccc(C)cc4C)c(-c4ccco4)c3c2N)c1	·	·	·	35µM*	·	·
Cc1nn(-c2ccccc2)c(C)c1C(=O)OCC(=O)Nc1ccccc1	14%	-3%	1%	-14%	-11%	-5%
COc1cc(NC(=O)c2ccc(F)cc2)ccc1NC(=O)c1cc2ccccc2o1	-7%	0%	0%	-11%	19%	-8%
CCCNC(=O)c1ccc2c(=O)c(O)c(-c3ccc(C)cc3)[nH]c2c1	1%	-72%	-6%	-9%	-16%	-23%
CSCC(=O)N1CCC(n2nccc2NC(=O)c2ccc3c(c2)OCO3)CC1	-5%	?	11%	-18%	-8%	1%
Cc1[nH]c2ccccc2c1N=Nc1cccc(C(=O)O)c1	15%	3.2µM*	1%	-20%	-3%	-13%
Cc1nnc(-c2ccc(N3CCCCCC3)c([N+](=O)[O-])c2)o1	-4%	22µM*	10%	0%	-7%	-7%
O=S(=O)(Nc1ccc(-c2nc3cccnc3s2)cc1)c1ccc(Cl)s1	3%	48%	8%	-15%	7%	-12%
COc1cccc(C(=O)NCCSc2ccc(F)cc2)c1	-3%	11µM*	-6%	-18%	5%	-4%
COc1ccc(/C=N/NC(=O)CCN2CCN(c3ccccc3)CC2)c(OC)c1OC	-2%	-11%	0%	-7%	2%	8%
CCN(CC)CCCOc1cc2nc(N3CCCN(C)CC3)nc(NC3CCN(C)CC3)c2cc1OC	·	-27%	·	·	·	·
CN(c1ccccc1)S(=O)(=O)c1ccc2c(c1)OCCO2	-8%	12%	18%	-5%	-7%	3%
N#C/C(=C\c1ccc(Cl)c([N+](=O)[O-])c1)c1ccccn1	1%	-96%	4%	-26%	-5%	-4%
COC(=O)c1sc(C(F)(F)F)c(-c2ccccc2)c1S(=O)(=O)N1CCCC1	7%	-23%	7%	-10%	-8%	?
COc1ccc(CC(=O)N2CCc3ccccc32)cc1	-1%	8.9µM*	11%	-6%	-8%	2%
COc1ccc(N2CCN(C(=O)CCS(=O)(=O)c3cc4c(cc3Cl)NC(=O)CO4)CC2)cc1	·	-10%	·	-11%	·	·
NC1=CC(=O)C(=O)c2ccccc21	3%	-89%	4%	16µM*	-14%	-6%
O=[S+]([O-])([O-])c1ccc2c(c1)cc([S+](=O)([O-])[O-])c1nn(-c3ccc(/C=C/c4ccc(-n5nc6c([S+](=O)([O-])[O-])cc7cc([S+](=O)([O-])[O-])ccc7c6n5)cc4[S+](=O)([O-])[O-])c([S+](=O)([O-])[O-])c3)nc12	·	2%	·	·	·	·
Cc1cccc(NC(=O)CSc2nnc(-c3n[nH]c4ccccc34)o2)c1	3%	13µM*	5%	-15%	11%	3%
Cc1ccc2cc(CCNC(=O)c3ccco3)c(=O)[nH]c2c1	4%	13µM*	-5%	-8%	2%	8%
CCCc1nnc(NC(=O)CCC(=O)Nc2ccc(Cl)cc2)s1	15%	-1%	4%	-12%	18%	-2%
Nc1ccn(C2OC(CCl)C(O)C2O)c(=O)n1 (stereo not given)	12%	-22%	3%	-29%	8%	-5%
CC(C)(C)C(=O)Nc1nnc(CCc2ccccc2)s1	-7%	4.5µM*	3%	0%	-16%	-3%
CCCC[n+]1c(/C=C/c2ccc(N(C)C)cc2)sc2ccccc21	·	-21%	·	·	·	·
Cc1c(NC(=O)c2cccc(-c3cc4ccccc4oc3=O)c2)cccc1-c1nc2ncccc2o1	-7%	32%	1%	-22%	-5%	6%
SMILES	EPAC1 ag	BRCA1 expr act	EPAC2 agonist	USP1 inh	EPAC1 antagonist	EPAC2 antag
COc1cccc(C(=O)Nc2ccc3c(c2)C(=O)c2ccccc2C3=O)c1	2%	?	1%	-21%	0%	-11%
Cc1ccc(OCCc2csc(N)n2)cc1	5%	91%	7%	-14%	-22%	-4%
N#Cc1cc(Cl)c(N2CCOCC2)cc1C#N	-1%	-10%	-4%	-14%	-3%	6%
O=C(Nc1ccc2nc(-c3ccc4nc[nH]c4c3)[nH]c2c1)c1cccs1	13%	4%	?	?	-8%	50µM*
c1coc(-c2nc(-c3ccncc3)no2)c1	0%	3.2µM*	6%	-6%	-20%	-2%
OC[C@@H]1CN(CCc2ccccc2)C[C@H](n2cnc3c(N4CCOCC4)ncnc32)O1	2%	0%	-2%	·	3%	2%
CN(C)c1ccc(/C=C/C(=O)c2ccc3c(c2)OCO3)cc1	63µM*	-2%	100µM*	25µM*	89%	59%
CC(OC(=O)c1ncc(Cl)c(Cl)c1Cl)C(=O)NC1CCCCC1C (stereo not given)	-1%	-7%	-7%	-11%	-1%	-5%
COc1ccc2noc3c2c1C(=O)c1ccccc1-3	100µM*	-15%	?	4µM*	i	456%
Nc1cc(Cl)ccc1CN1C(=O)c2ccccc2C1=O	3%	-41%	9%	·	-14%	-6%
COc1ccc(NC(=S)NC(=O)c2ccccc2Cl)cc1	-3%	13µM*	7%	-25%	-3%	-10%[57.1 µM]
Cc1cc(C(=O)COC(=O)c2ccc(Cl)c(S(N)(=O)=O)c2)c(C)n1CC1CCCO1 (stereo not given)	-3%	11µM*	-1%	-22%	11%	3%
O=C(Nc1ccc2nc(-c3ccco3)[nH]c2c1)c1cccs1	3%	?	3%	-2%	4%	-9%
O=C(CSCc1ccccc1F)NCc1ccccc1	-2%	7.1µM*	3%	-15%	-8%	-3%
Cc1cccc(NC(=O)CN2C(=O)N/C(=C\c3ccccc3OCc3ccc(C(=O)O)cc3)C2=O)c1	2%	0%	-1%	-9%	28µM*	-20%
CC(=O)c1ccc(NC(=O)CSc2nnc(-c3ccco3)c(-c3ccco3)n2)cc1	2%	-3%	5%	?	50µM*	8%
Nc1nc(-c2cccc(F)c2)cs1	4%	11µM*	-1%	-20%	7%	1%
CC(=O)N(C)c1ccc(NC(=O)c2ccco2)cc1	-3%	6.3µM*	-9%	-16%	3%	6%
C/C(=N\NC(=O)c1ccn(C)n1)c1cccc(NC(=O)c2ccc(C)s2)c1	-6%	11µM*	8%	-6%	36%	4%
CCOc1ccc(NC(=S)NC(=O)c2ccco2)cc1	2%	7.1µM*	10%	-5%	3%	-17%
O=C(/C=C/c1ccc2ccccc2c1)c1ccoc1	-12%	13µM*	5%	-2%	-19%	0%
COc1ccc(/C=C2/SC(=S)N(NS(=O)(=O)c3ccccc3)C2=O)cc1	-9%	-1%	7%	-14%	?	?

Assay outcomes: PubChem, National Center for Advancing Translational Sciences (NCATS)
